Potency and affinity values are given separately. Results filed as inconclusive are left out. A call without a number means that no potency is given here. Active and inactive are the calls of the source.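 The calls were made as follows: active = a valid curve of falling signal whose half-effect concentration is at most ten times the top tested dose; inconclusive = flat curve at 30 to 70% inhibition, or poor fit; inactive = signal rise, flat within 30%, or potency beyond limit.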
Molecular target: Scavenger receptor class B member 1 (Mus musculus) (UniProt Q61009)
Sequence (Q61009 whole entry, looked up): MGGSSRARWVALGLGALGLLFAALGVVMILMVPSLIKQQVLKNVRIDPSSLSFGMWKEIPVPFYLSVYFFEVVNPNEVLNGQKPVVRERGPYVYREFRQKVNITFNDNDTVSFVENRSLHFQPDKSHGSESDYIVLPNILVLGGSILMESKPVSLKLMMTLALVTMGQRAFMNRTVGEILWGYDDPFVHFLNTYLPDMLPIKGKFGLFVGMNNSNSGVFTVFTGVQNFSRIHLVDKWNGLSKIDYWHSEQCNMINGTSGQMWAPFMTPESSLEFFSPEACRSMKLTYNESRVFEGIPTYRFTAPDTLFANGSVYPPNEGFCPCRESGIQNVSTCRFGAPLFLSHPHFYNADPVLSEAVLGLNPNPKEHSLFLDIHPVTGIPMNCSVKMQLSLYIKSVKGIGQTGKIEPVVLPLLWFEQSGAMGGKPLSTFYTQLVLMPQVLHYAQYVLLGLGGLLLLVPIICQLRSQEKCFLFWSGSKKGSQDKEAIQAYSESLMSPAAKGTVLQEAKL
Test: inhibitors of SR-BI mediated HDL lipid uptake, dose response, ldlA[mSR-BI] cells, fluorescence, cherry pick (AID 493194);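 also: CHO cells lacking LDL receptor and overexpressing mouse SR-BI; cellular uptake of fluorescently labeled HDL measured as cell fluorescence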

SMILES	outcome
CCC1CCCCN1C(=O)CSc1nnc(-c2ccco2)o1 (stereo unspecified)	inactive
O=C(Nc1ncc(Cc2cccc(C(F)(F)F)c2)s1)c1ccc(-c2cccc([N+](=O)[O-])c2)o1	inactive
Cc1cc2oc(=O)cc(CN3CCN(C/C=C/c4ccccc4)CC3)c2cc1O	inactive
CC(=O)Nc1c(I)c(C(=O)N[C@H]2C(O)O[C@H](CO)[C@@H](O)[C@@H]2O)c(I)c(N(C)C(C)=O)c1I (stereo partly specified)	inactive
CC(C)C(=O)Nc1sc2c(c1-c1nc3ccccc3[nH]1)CCCC2	inactive
O=C1C2C3C=CC(C3)C2C(=O)N1c1cccc(N2C(=O)C3C4C=CC(C4)C3C2=O)n1 (stereo unspecified)	inactive
C/C=C/COC(=O)c1[nH]c2c(c1C)C(=O)CC(c1ccco1)C2 (stereo unspecified)	inactive
O=C(c1ccc(S(=O)(=O)NCc2ccco2)cc1)N1CCN(Cc2ccc3c(c2)OCO3)CC1	inactive
CCC(C(=O)NC1CCCC1)N(C(=O)Cn1nnc(-c2ccc(OC)c(OC)c2)n1)c1cccc(O)c1 (stereo unspecified)	inactive
COc1ccc(COC(=O)c2ccc(Br)c(S(=O)(=O)N3CCOCC3)c2)cc1F	inactive
CC1Cc2ccccc2N1CC(=O)Nc1ccc(N2CCOCC2)cc1 (stereo unspecified)	inactive
CCOCCOC(=O)c1[nH]c2c(c1C)C(=O)CC(c1cccs1)C2 (stereo unspecified)	inactive
COc1ccc([C@H]2/C=C\CN(S(=O)(=O)c3cccc4cccnc34)[C@@H](C)C(=O)N2Cc2ccc(F)cc2)cc1	inactive
O=C(Nc1cccc(Cl)c1)Nc1sccc1-c1nc2ccccc2s1	inactive
Cc1ccc(NS(=O)(=O)c2ccc(C(=O)NNC(=O)c3ccccc3O)cc2)cc1	inactive
O=C(NCN1C(=O)C2C3C=CC(C3)C2C1=O)OC1CCCCC1 (stereo unspecified)	inactive
O=C(NC1CCCCC1)C(c1ccc2ncccc2c1)N(Cc1ccco1)C(=O)c1ccc2c(c1)OCCO2 (stereo unspecified)	inactive
CCOC(=O)C1CCCN(S(=O)(=O)NC[C@H]2O[C@@H](n3cnc4c(N)ncnc43)[C@H](O)[C@@H]2O)C1 (stereo partly specified)	inactive
CNc1sc(C(=O)c2cccs2)c(N)c1-c1nc2ccccc2s1	inactive
CCOc1ccc(NC(=O)CN2CCN(CC(=O)Nc3ccc(Cl)c(C(F)(F)F)c3)CC2)cc1	inactive
COC(=O)C1=CN(c2ccc(F)c(F)c2)C=C(C(=O)OC)C1c1ccc([N+](=O)[O-])cc1	inactive
CCOc1cc2c3c(c1)C1(C(=O)N3C(C)(C)CC2C)C(C#N)=C(N)N2C(=C1C#N)Nc1ccccc12 (stereo unspecified)	inactive
COc1cc(OC)cc(C(=O)N[C@H](C(=O)OCC(=O)c2ccc3c(c2)NC(=O)CO3)C(C)C)c1	inactive

SMILES	outcome
COc1ccc(N2CC(C(=O)NCCC3=CCCCC3)CC2=O)c(OC)c1 (stereo unspecified)	inactive
Cc1c(C(=O)Nc2ccc(Cl)cc2)c2ccccn2c1CCc1ccncc1	inactive
COCCNC(=O)c1ccc(CS(=O)(=O)c2cccc(C(F)(F)F)c2)o1	inactive
O=C(NCC1CCCO1)c1ccc2c(c1)N(Cc1ccc(F)cc1Cl)C(=O)CS2 (stereo unspecified)	inactive
CC[C@@H](C)[C@H](NC(=O)Cc1c(C)c2cc3c(C)c(C)oc3c(C)c2oc1=O)C(=O)O	inactive
Cc1c(C(=O)CN2CCCC(C)(C)C2)c2ccccc2n1C	inactive
O=C(Nc1cccc(NC(=O)c2ccccc2[N+](=O)[O-])c1)c1ccccc1Cl	inactive
COc1ccc(C2/C=C\CN(S(=O)(=O)c3ccc(-c4ccccc4)cc3)CC(=O)N2Cc2ccc(F)cc2)cc1 (stereo unspecified)	inactive
COc1cc(NC(=O)c2cc(-n3cnnc3)ccc2Cl)cc(OC)c1	inactive
O=C(OCc1ccccc1)N1CCC2CC1c1cc(-c3ccc(F)cc3)ccc12 (stereo unspecified)	inactive
COc1cccc(-c2csc(N3CCN(CC(=O)NNC(=O)c4ccc(Br)cc4)CC3)n2)c1	inactive
CC(=O)c1cc(C#N)c(SCc2ccccc2C#N)nc1C	inactive
Cc1cccc(N2CCN(C(=O)COc3ccc4c(C)cc(=O)oc4c3C)CC2)c1C	inactive
COc1ccccc1CNC(=O)C1CCC(CNC(=O)[C@@H]2Cc3ccccc3CN2)CC1 (stereo partly specified)	inactive
Cc1ccccc1C(=O)Nc1cc(NC(=O)c2ccccc2C)cc(C(=O)O)c1	inactive
O=C(NNC(=O)c1ccccc1O)c1ccc(S(=O)(=O)Nc2ccccc2)cc1	inactive
COc1ccccc1-n1cnc2cc(NCc3ccco3)ccc21	inactive
C[C@@H]1COC(=O)[C@H](NC(=O)OCC2c3ccccc3-c3ccccc32)C/C=C\C[C@@H](CC(=O)N[C@H](CO)Cc2ccccc2)C(=O)N1	inactive
O=C(O)c1cc(N2C(=O)C=CC2=O)cc(N2C(=O)C=CC2=O)c1	inactive
COc1ccccc1C(CC(=O)Nc1ccccc1C)c1ccc(OC(C)C)cc1 (stereo unspecified)	inactive
CCN(C(=O)COC(=O)c1c(C)c(-c2ccccc2)nc2ccccc12)C1CCS(=O)(=O)C1 (stereo unspecified)	inactive
CSc1nccc(-c2sc(SC)c(C#N)c2-c2ccccc2)n1	inactive
O=C(C[C@H]1C/C=C\CCC(=O)OC[C@H]2CCCN2C1=O)NCCO	inactive

SMILES	outcome
CCNc1nc(Cl)nc(-c2cn(-c3ccccc3)c3ccccc23)n1	inactive
Cc1ccccc1NC(=O)N(CCc1nc2ccccc2[nH]1)Cc1ccccc1	inactive
COc1ccc(NC(=O)Nc2nnc(-c3ccccc3SCc3ccccc3)s2)cc1	inactive
O=C(NC1CCCC1)C(c1c[nH]c2ccccc12)N(C(=O)Cn1nnc(-c2ccc(Cl)cc2)n1)c1ccccc1 (stereo unspecified)	inactive
CC(C)(C)NC(=O)N1CCN(c2ncccc2C(F)(F)F)CC1	inactive
CCOC(=O)c1[nH]c2c(c1-c1ccccc1)C(=O)CC(c1ccc(Cl)cc1)C2 (stereo unspecified)	inactive
COc1ccc(N2C(=O)C3C(C2=O)C3(c2ccccc2)c2ccccc2)cc1 (stereo unspecified)	inactive
COc1ccc(-c2nnn(CC(=O)N(C3CCCCC3)C(C)C(=O)NC3CCCC3)n2)cc1OC (stereo unspecified)	inactive
CCc1cc(=O)oc2c3c(cc(OCC(=O)NCc4ccco4)c12)OC(C)(C)CC3	inactive
CCCC(=O)N1CCc2cc(-c3nc(N)sc3C)ccc21	inactive
COc1cccc(-c2csc(N3CCN(C(=O)NC45CC6CC(CC(C6)C4)C5)CC3)n2)c1	inactive
O=C(C[C@@H]1C/C=C\C[C@H](NC(=O)OCC2c3ccccc3-c3ccccc32)C(=O)O[C@H](c2ccccc2)CNC1=O)NCCO	inactive
Cc1cc(=O)oc2cc(OCC(=O)N3CCN(C(=O)C4COc5ccccc5O4)CC3)c(Cl)cc12 (stereo unspecified)	inactive
CCNC(=O)c1c(NC(=O)c2cc(-c3cc(C)cc(C)c3O)n[nH]2)sc2c1CCCC2	inactive
CNc1cnn(-c2ccc(C)cc2)c(=O)c1Sc1ccc(C)cc1	inactive
Cc1cc(C)c(C)c(S(=O)(=O)N2CCN(CC(=O)NC(=O)NCc3ccccc3)CC2)c1C	inactive
COc1ccc(CNC(=O)C(c2ccc(C)cc2)N(Cc2cccs2)C(=O)c2ccc3c(c2)OCCO3)cc1 (stereo unspecified)	inactive
CCN(C(=O)COn1nnc2ccc(S(=O)(=O)N(C)C)cc21)C1CCS(=O)(=O)C1 (stereo unspecified)	inactive
O=C(Nc1ccccc1F)c1ccc2c(c1)CCN2S(=O)(=O)c1ccccc1	inactive
COCCOC(=O)c1[nH]c2c(c1C)C(=O)CC(c1ccco1)C2 (stereo unspecified)	inactive
O=C(OCCNc1ncc(C(F)(F)F)cc1Cl)c1ccc(S(=O)(=O)N2CCOCC2)cc1	inactive
CCc1cc(CNC(=O)C2CCC(=O)N(CCc3cccc(F)c3)C2)on1 (stereo unspecified)	inactive
O=C(NCCn1cc(SCC(=O)N2CCOCC2)c2ccccc21)c1c(F)cccc1F	inactive

SMILES	outcome
COc1ccc(OC)c(CCNC(=O)c2ccc3c(c2)N(Cc2ccccc2)CCS3)c1	inactive
COC(=O)c1cnc(Oc2ccc(NC(=O)NC(=O)c3c(OC)cccc3OC)cc2)cc1C(F)(F)F	inactive
COc1ccc(C)cc1N(CC(=O)NC1CCCC1)C(=O)Cn1nnc(-c2ccc(C)o2)n1	inactive
Cc1ccc(C(=O)COc2cc(O)c3c(=O)cc(-c4ccccc4)oc3c2)cc1	inactive
O=C(Nc1cccc(-c2cn3c(n2)SCC3)c1)c1ccc2ccccc2n1	inactive
COC(=O)[C@]1(CC(C)C)N[C@H](c2ccc(-c3cccc(Cl)c3)cc2)[C@@H]2C(=O)N(C)C(=O)[C@@H]21	inactive
COc1cc(/C=C\C(=O)NCc2ccc3c(c2)cc(C)n3C)cc(OC)c1OC	inactive
Oc1csc(Cc2nc(-c3ccc4ccccc4c3)cs2)n1	inactive
Cc1ccc(-c2csc(N3CCN(c4ccc5nc(-c6ccncc6)n(CCN6CCCCC6)c5c4)CC3)n2)cc1	inactive
O=C(O)CC(C(=O)Nc1cccc(C(F)(F)F)c1)C1CCCO1 (stereo unspecified)	inactive
COc1ccc2sc(-c3ccc(N(C)C)cc3)c(C#Cc3cncn3C)c2c1	inactive
O=C(c1ccc(-n2nc(C(F)(F)F)c3c2CCCC3)cc1)N1CCOCC1	inactive
CCSCC1COC(c2cccn2Cc2ccc(C)cc2)=N1 (stereo unspecified)	inactive
Cc1sc(NC(=O)c2cccc([N+](=O)[O-])c2)c(C(N)=O)c1-c1ccc(C(C)(C)C)cc1	inactive
CS(=O)(=O)N1CCc2cc(C(=O)Nc3cccc([N+](=O)[O-])c3)ccc21	inactive
CC(CCc1ccccc1)NC(=O)C1CCN(C(=O)c2sccc2-n2cccc2)CC1 (stereo unspecified)	inactive
COc1cccc(-c2csc(N3CCN(C(=S)Nc4cccc(Cl)c4)CC3)n2)c1	inactive
Cc1ccccc1C(=O)N1CCc2cc(-c3nc(NC(=O)Cc4ccc5c(c4)OCO5)sc3C)ccc21	inactive
CC1CCCCC1NC(=O)c1nn(C)c2c1CS(=O)(=O)c1ccccc1-2 (stereo unspecified)	inactive
Cc1nn(Cc2c(Cl)cccc2Cl)c(C)c1NC(=O)CCCn1nc([N+](=O)[O-])c(Cl)c1C	inactive
Cc1ccc(OCC(=O)NNC(=O)C2CCN(c3ncnc4sc(C)c(C)c34)CC2)cc1	inactive
CC(C)CN(CC(C)C)C(=O)COn1nnc2ccc(S(=O)(=O)N3CCOCC3)cc21	inactive

Source: PubChem BioAssay AID493194 (Broad Institute, 2011)
